JMJD2A Tudor: qHTS Assay for Inhibitors of JMJD2A-Tudor Domain; Lysine-specific demethylase 4A (Homo sapiens), O75164; AlphaScreen JMJD2A-Tudor / H3K4me3 peptide binding; Potency, µM (top dose mostly 114 µM), for inactives: at the top dose activity change, negative = inhibition, hits mostly inhibitors; actives 4.4% (n = 390,000); AID 504339, 2011; note: % is set by controls: 0 for no effect and ±100 for the full control effect; nearly all actives have a fitted effect of over 50% in size
GLS inhibitor: qHTS for Inhibitors of Glutaminase (GLS) | Potency, µM (highest dose often 45.5 µM), for inactives: at the top dose activity change, negative = inhibition, usual class: inhibitors | GLS enzymatic activity, qHTS titration | actives 0.21% (n = 410,000) | Glutaminase kidney isoform, mitochondrial (Homo sapiens), O94925; note: % is set by controls: 0 for no effect and ±100 for the full control effect
Target sequence (O94925 whole entry, looked up, canonical isoform): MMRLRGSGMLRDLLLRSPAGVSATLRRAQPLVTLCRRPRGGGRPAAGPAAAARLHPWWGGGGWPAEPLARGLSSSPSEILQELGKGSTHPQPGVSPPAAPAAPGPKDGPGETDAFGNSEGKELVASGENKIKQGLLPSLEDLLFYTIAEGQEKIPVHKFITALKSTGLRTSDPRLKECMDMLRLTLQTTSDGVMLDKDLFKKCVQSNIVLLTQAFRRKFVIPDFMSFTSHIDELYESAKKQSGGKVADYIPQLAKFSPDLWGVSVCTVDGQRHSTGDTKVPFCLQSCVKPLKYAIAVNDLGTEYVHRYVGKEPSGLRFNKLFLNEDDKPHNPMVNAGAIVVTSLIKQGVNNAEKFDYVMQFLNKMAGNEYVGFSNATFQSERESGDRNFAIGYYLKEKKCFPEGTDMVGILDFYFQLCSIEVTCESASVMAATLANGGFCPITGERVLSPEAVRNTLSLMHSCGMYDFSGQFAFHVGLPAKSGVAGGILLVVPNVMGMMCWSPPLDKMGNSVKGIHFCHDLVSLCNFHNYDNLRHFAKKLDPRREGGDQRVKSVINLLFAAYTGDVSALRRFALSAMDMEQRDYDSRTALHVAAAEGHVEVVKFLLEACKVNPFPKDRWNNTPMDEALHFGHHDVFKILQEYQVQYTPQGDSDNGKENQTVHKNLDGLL
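Compounds were pin-transferred onto hKGA, after which L-glutamine (1 mM solution) and a detection mix of glutamate oxidase, HRP and Amplex Red were added. Initial and 30 min RT fluorescence reads were collected.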
L3MBTL1 inh: qHTS Assay for the Inhibitors of L3MBTL1; AlphaScreen L3MBTL1–H3K9me1 peptide binding; Lethal(3)malignant brain tumor-like protein 1 (Homo sapiens), Q9Y468; Potency, µM (top dose mostly 57.1 µM), for inactives: at the highest dose activity, negative = inhibition, hits mostly inhibitors; AID 485360, 2010; actives 0.66% (n = 230,000); note: % is set by controls: 0 for no effect and ±100 for the full control effect; nearly all actives have a fitted effect of over 60% in size
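Read-out is AlphaScreen signal from streptavidin donor and nickel chelate acceptor beads (10 ug/mL final each) bridging L3MBTL1 (50 nM) and biotinylated K9-monomethylated H3(1-15) peptide (75 nM), after 30 min compound exposure at room temperature.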
G9a block: qHTS Assay for Inhibitors of Histone Lysine Methyltransferase G9a; actives 8.8% (n = 350,000); Potency, µM (titrated, usually from 102 µM), without a hit: at the highest dose activity, negative = inhibition, usual class: inhibitors; Histone-lysine N-methyltransferase EHMT2 (Homo sapiens), Q96KQ7; G9a H3K9 monomethylation, AlphaScreen, 2 h; note: % is set by controls: 0 for no effect and ±100 for the full control effect; nearly all actives have a fitted effect of over 75% in size
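G9a (20 nM) preincubated 15 min RT with compounds, then 500 nM biotinylated H3K9 peptide and 20 uM SAM added; 2 h RT reaction. Monomethyl-H3K9 product detected by AlphaScreen with anti-H3K9me1 antibody, streptavidin donor and anti-rabbit IgG acceptor beads.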
BAZ2B block: qHTS Assay for Inhibitors of BAZ2B; Bromodomain adjacent to zinc finger domain protein 2B (Homo sapiens), Q9UIF8; AlphaScreen BAZ2B-H3K14Ac peptide displacement; Potency, µM (highest dose often 114 µM), for the others: at the top dose activity change, negative = inhibition, hits mostly inhibitors; actives 4.4% (n = 360,000); AID 504333, 2011; note: % is set by controls: 0 for no effect and ±100 for the full control effect; nearly all actives have a fitted effect of over 60% in size
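AlphaScreen displacement: compounds (up to 110uM) incubated 30 min at room temperature with a preformed 50 nM BAZ2B/50 nM biotinylated H3K14Ac peptide complex in PBS pH 7.4 with Tween-20. Donor and acceptor beads at 10 ug/mL final added, 20 min light-protected before reading.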
HP1b binding inh: HTS for Inhibitors of HP1-beta Chromodomain Interactions with Methylated Histone Tails; AlphaScreen HP1-beta / biotin-H3K9me3 peptide binding; Potency, µM (highest dose often 114 µM), inactives show at the top dose activity change, negative = inhibition, hits mostly inhibitors; actives 0.56% (n = 390,000); AID 540317, 2011; note: nearly all actives have a fitted effect of over 70% in size
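Compound inhibition of the preformed complex between 50 nM HP1-beta and 50 nM biotinylated H3K9me3 peptide was read by AlphaScreen. Buffer was PBS pH 7.4 with 0.01% Tween-20. Incubations ran 30 min at room temperature, with 10 ug/mL donor/acceptor beads.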
Starred values were filed as active, the others as inactive; ? = inconclusive; . = not tested or not shown; [ ] = another dose, or the depositor's remark. Hits are enriched below; roughly 10% of the tested compounds scored in any of these assays. Calls come from the whole dose curve; as a rule, active = well fitted curve in the direction sought with a large enough effect; inconclusive = small, poorly fitted or top-dose-only effect, or another doubt; inactive = no such curve, though single readings can be large; an effect the other way counts as inactive or inconclusive. Potency is the fitted concentration of half-maximal effect.

SMILES	JMJD2A Tudor	GLS inhibitor	L3MBTL1 inh	G9a block	BAZ2B block	HP1b binding inh
O=c1/c(=C\c2ccc(O)cc2)sc2nc(-c3ccccc3)c(-c3ccccc3)n12	-18%[11.4 µM]	2%	.	?	?	50%
Cc1cccc(NC(=O)CCS(=O)(=O)c2cc(Br)cc3c2N(C(=O)C2CC2)CC3)c1	-17%	0%	.	-4%[59 µM]	3%	43%
Nc1ccc(C(=O)N2CCN(S(=O)(=O)c3ccc(Br)cc3)CC2)cc1[N+](=O)[O-]	?	0%	-16%	45µM*	-9%	-2%
COc1ccc(CCCc2nnc(SCC(=O)Nc3ccc(F)cc3)o2)cc1C	-12%	-4%	.	?	3%	26%
Nc1cc([N+](=O)[O-])ccc1Nc1ccc(O)cc1	56µM*	13%	.	10µM*	32µM*	?
CCOC(=O)c1ccc(/[N+]([O-])=C/c2ccccc2)cc1	32µM*	?	-1%	-15%[0.501 µM]	?	?
C=CCOc1ccc(/C=C2/C(=O)ON=C2C)cc1OC	-13%	20%	.	50µM*	-35%	27%
CSCc1c(C(=O)Nc2ccc3c(c2)OCO3)oc2ccccc12	?	12%	.	35µM*	?	-13%
CC(C)(C)c1ccc(C(=O)Nc2nnc3n2CCS3)cc1	-4%	-7%	.	53%[59 µM]	2%	24%[57 µM]
O=C(CCc1nc2sc3c(c2c(=O)[nH]1)CCCC3)NCCc1ccccc1	-20%	4%	?	?	?	4%
CC(C)OCCCNc1ncc2c(n1)CC(c1cccs1)CC2=O (stereo not given)	-8%	0%	-2%	?	-11%	24%
CC(C)(C)NC(=O)N1CCC(C(=O)O)CC1	-3%	-10%	.	-15%[59 µM]	1%	39%
Cc1cccc(-n2c(=O)c3c(c4cc(C)ccc4n3C)n(CC(=O)N3CCCC3)c2=O)c1	-18%	6%	.	-19%[59 µM]	-12%	26%
Cc1cc(C)nc(NNS(=O)(=O)c2ccc(Cl)cc2)n1	?	17%	2%	.	.	-5%
CC[N+](C)(CC)CCC(c1ccccc1)C1CCCCC1 (stereo not given)	?	-1%	-3%	?	50µM*	?
COc1ccc(OC)c(NC(=S)NCc2ccc(S(N)(=O)=O)cc2)c1	-10%	0%	-2%	45µM*	6%	-18%
CC(C)CNC(=O)N1CCN(S(=O)(=O)c2ccc3c(ccn3C)c2)CC1	1%	1%	.	?	4%	26%[57 µM]
Cc1nc(C)c(C(=O)NNS(=O)(=O)c2ccc3ccccc3c2)s1	25µM*	-22%	7%	?	-17%	17%
COc1ccccc1CNC(=O)COC(=O)c1ccc(C)c(S(=O)(=O)N2CCOCC2)c1	6%	-15%	-1%	4%[0.501 µM]	1%	28%
Cc1ccc(NC(=O)CSc2nc(-c3cccs3)nc3cc(=O)[nH]n23)cc1	-21%	?	.	23%[59 µM]	79µM*	21%

Bioassay records (PubChem BioAssay)
